# From PubChem BioAssay AID2284153 (EPA ToxCast)
# Activity calls are given as the source filed them. Rule for the calls: active = hit-call score of the fitted dose curve at least 0.9, where 1 is the maximum; inactive = score below 0.9.
# Target: Muscarinic acetylcholine receptor M1 (Homo sapiens) (UniProt P11229)
# Test: ERF_FR_GPCR_hCHRM1: Eurofins (ERF) G Protein-Coupled Receptor (GPCR) Radioligand Binding LeadHunter Assay for human Muscarinic Acetylcholine Receptor M1 Antagonism, conducted at France lab site
# Experimental: ERF_FR_GPCR_hCHRM1 is a biochemical, single-readout assay that uses extracted gene-proteins in a cell-free assay. Measurements were taken 1 hour after chemical dosing in a 96-well plate. See M1 Human Acetylcholine (Muscarinic) GPCR Binding (Antagonist Radioligand) Assay, Cerep.ERF_FR_GPCR_hCHRM1 is an assay component calculated from the ERF_FR_GPCR_hCHRM1 assay. It is designed to measure radioligand binding using a type of binding reporter as detected by scintillation counting with radiometry technology.Data from the assay component ERF_FR_GPCR_hCHRM1 was analyzed at the assay endpoint, ERF_FR_GPCR_hCHRM1, in the positive analysis fitting direction relative to DMSO as the negative control and baseline of activity. Using a type of binding reporter, loss-of-signal activity can be used to understand changes in binding as they relate to gene CHRM1. To generalize the intended target to other relatable targets, this assay endpoint is annotated to the gpcr intended target family, where the subfamily is acetylcholine (Muscarinic).
# Human cells are incubated for 60 minutes at room temprature with [3H]pirenzepine ligand (2 nM) and pirenzepine as control inhibitor.Test Sample Requirements: Minimum for 1) Screen: 60 ul of 10 mM stock -OR- 1 mg (pre-weighed) for 10 uM final testing. 2) Dose Response: 90 ul of 10 mM stock -OR- 1 mg (pre-weighed) for a top concentration at 10 uM.
# Chain of Muscarinic acetylcholine receptor M1 (Homo sapiens) (P11229 whole entry, looked up): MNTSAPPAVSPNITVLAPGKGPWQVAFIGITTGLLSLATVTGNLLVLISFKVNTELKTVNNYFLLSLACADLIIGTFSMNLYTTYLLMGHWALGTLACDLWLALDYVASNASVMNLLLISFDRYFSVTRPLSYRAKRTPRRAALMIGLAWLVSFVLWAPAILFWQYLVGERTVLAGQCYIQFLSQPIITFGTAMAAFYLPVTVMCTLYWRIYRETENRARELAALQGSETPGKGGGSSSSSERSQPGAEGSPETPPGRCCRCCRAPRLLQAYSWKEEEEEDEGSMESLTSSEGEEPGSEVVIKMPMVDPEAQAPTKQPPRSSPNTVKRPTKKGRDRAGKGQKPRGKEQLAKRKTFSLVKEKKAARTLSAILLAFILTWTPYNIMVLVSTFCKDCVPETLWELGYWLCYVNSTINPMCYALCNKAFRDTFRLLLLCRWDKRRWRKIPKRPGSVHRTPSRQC
row,Structure (SMILES),AC50
1,O=C(/C=C/c1ccc(O)cc1)CC(=O)/C=C/c1ccc(O)cc1,5 µM (active)
